Molecules are shown by their SMILES. The source made the active and inactive calls.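 How the source made its calls: active means clear integrase inhibition at one or more tested doses, judged significant by the depositor; inactive means only baseline response.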

The experiment has as its system HIV-1 integrase. Nature of the experiment: Gel-Based Assay for Inhibitors of HIV Integrase: Counterscreen for TDP1. The conditions noted are these: recombinant HIV-1 integrase, 32P DNA gel densitometry; series mostly up to 333 µM. Here is the method: HIV Integrase enables the HIV virus to integrate its genetic material into host cells's DNA. This particular assay was utilized as a counterscreen for inhibitors of human tyrosyl DNA phosphodiesterase I (Tdp1). See probe development summary bioassay AID 485312 for further details on the tdp1 inhibitors project.
HIV-1 integrase catalytic assay was carried out as previously described [Marchand et al. Methods in Enzymology 2001] by mixing 400 nM recombinant integrase with 20 nM [32P] radiolabeled DNA substrate in a buffer containing 50 mM MOPS, pH 7.2, 7.5 mM MgCl2, 14.3 mM 2-mercaptoethanol, and the drug of interest or 10% DMSO. Reactions were incubated at 37 degrees C for 1 h and quenched by the addition of an equal volume of gel loading dye (formamide with 0.25% bromophenol blue, 0.25% xylene cyanol and 5 mM EDTA). Reaction products were separated on a 16% polyacrylamide denaturing sequencing gel. Dried gels were exposed overnight and visualized using a Typhoon 8600 (GE Healthcare, Piscataway, NJ). Densitometry analyses were performed using the ImageQuant software from GE Healthcare.
(In general: A counterscreen serves to expose hits that act by an unwanted route or on another target.)
Regarding `O=c1c2ccccc2nc2sc(Nc3ccc4c(c3)CCC4)nn12`, the outcome was inactive.
Next, `O=c1c2ccc(Br)cc2nc2sc(Nc3ccc4c(c3)CCC4)nn12`: “inactive”.

Source of the values: PubChem BioAssay AID492990 (National Center for Advancing Translational Sciences (NCATS), 2010).
